Measured values published in the supplement of paper PMC6555819.

Key:
Assay in all cases: PBM binding z-score (relative to random genomic background probes); higher = stronger binding; sequences stand for … in GC…GCGATTGACAGCGTAGAATGAAGG
[1] = test system: FXR:RXRa (NR concentration 270 nM, RXRa partner concentration 90 nM)
How it was run: (§1)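 Custom Agilent 4×180K protein-binding microarrays carried double-stranded probes. Their 34-nt variable regions held direct-repeat seeds, single-nucleotide variants, half-site ablations and random human genomic background sequences. Arrays were incubated 1 h with ligand-free nuclear receptor dimers in PBS pH 7.4, 2% milk, 0.02% Triton X-100, 1 mM DTT, 0.2 mg/mL BSA and 0.4 mg/ml salmon testes DNA. Antibodies against each partner (one per run) detected binding, and scanned fluorescence was regression-normalized. Binding z-scores use random background probes as reference.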

[2] = test system: LXRa:RXRa (NR concentration 270 nM, RXRa partner concentration 90 nM)
How it was run: as §1

[3] = test system: LXRa homodimer (NR concentration 270 nM)
How it was run: as §1

[4] = test system: LXRb:RXRa (NR concentration 270 nM, RXRa partner concentration 90 nM)
How it was run: as §1

[5] = test system: LXRb homodimer (NR concentration 270 nM)
How it was run: as §1

[6] = test system: PPARa:RXRa (NR concentration 270 nM, RXRa partner concentration 90 nM)
How it was run: as §1

[7] = test system: PPARg:RXRa (NR concentration 180 nM, RXRa partner concentration 90 nM)
How it was run: as §1

[8] = test system: PPARg:RXRa 270nM:90nM, anti-RXR (NR concentration 270 nM, RXRa partner concentration 90 nM)
How it was run: as §1

[9] = test system: PPARg:RXRa 30nM:10nM, anti-RXR (NR concentration 30 nM, RXRa partner concentration 10 nM)
How it was run: as §1

[10] = test system: PPARg:RXRa 90nM:30nM, anti-RXR (NR concentration 90 nM, RXRa partner concentration 30 nM)
How it was run: as §1

[11] = test system: PPARg:RXRa DBDmut IVT, anti-RXR (DBD mutation: RXRa K156A/R161A, NR concentration 270 nM, RXRa partner concentration 90 nM)
How it was run: as §1

[12] = test system: PPARg:RXRa IVT, anti-PPARg (NR concentration 270 nM, RXRa partner concentration 90 nM)
How it was run: as §1

[13] = test system: PPARg DBDmut:RXRa IVT, anti-PPARg (DBD mutation: PPARg1 K132A/R137A, NR concentration 270 nM, RXRa partner concentration 90 nM)
How it was run: as §1

[14] = test system: PPARg DBDmut IVT, anti-PPARg (DBD mutation: PPARg1 K132A/R137A, NR concentration 270 nM)
How it was run: as §1

[15] = test system: PPARg homodimer (NR concentration 180 nM)
How it was run: as §1

[16] = test system: PXR:RXRa (NR concentration 270 nM, RXRa partner concentration 90 nM)
How it was run: as §1

[17] = test system: PXR homodimer (NR concentration 270 nM)
How it was run: as §1

[18] = test system: RARa:RXR (NR concentration 270 nM, RXRa partner concentration 90 nM)
How it was run: as §1

[19] = test system: RARa homodimer (NR concentration 270 nM)
How it was run: as §1

[20] = test system: RARb:RXRa (NR concentration 270 nM, RXRa partner concentration 90 nM)
How it was run: as §1

Sequence	PBM binding z-score [1]	PBM binding z-score [2]	PBM binding z-score [3]	PBM binding z-score [4]	PBM binding z-score [5]	PBM binding z-score [6]	PBM binding z-score [7]	PBM binding z-score [8]	PBM binding z-score [9]	PBM binding z-score [10]	PBM binding z-score [11]	PBM binding z-score [12]	PBM binding z-score [13]	PBM binding z-score [14]	PBM binding z-score [15]	PBM binding z-score [16]	PBM binding z-score [17]	PBM binding z-score [18]	PBM binding z-score [19]	PBM binding z-score [20]
AGTCAAAGTTCCCTAGGTAACGTAAGATTCAGCT	-0.33	-0.385	-0.0977	-0.4	-0.222	-0.259	0.281	0.455	0.0394	-0.0115	-0.23	0.612	-0.729	0.358	-0.325	0.00195	-0.697	-0.125	-0.463	0.687
TCTAGCAGGCCAAAGGGTCACTCAAGAGGTACGG	2.46	2.67	0.121	2.6	-0.592	3.89	3.36	4.84	3.5	4.89	1.61	2.45	-0.396	-0.432	2.19	2.95	-0.0548	3.89	0.234	3.74
ATCTCTAGGTAACCCAGTTCAGTGAATGCCGAAC	0.242	0.741	0.606	0.843	0.72	1.72	1.52	1.69	0.311	1.12	4.06	4.47	1.33	1.28	1.12	1.64	1.23	0.719	0.547	0.652
CCGACTGGGGCATAAAGGTTACCATACCATCCGG	0.385	0.747	-0.0869	0.923	-0.959	2.47	3.04	3.77	2.08	3.81	1.89	3.25	-0.548	-1.23	1.42	1.3	-0.303	1.83	0.301	1.89
CAAACTCGGTCACAGAGGTCAAAGTCCGTGCGTA	5.99	6.29	7.24	5.29	2.04	5.72	5.27	6.24	3.25	5.58	5.32	6.01	1.83	1.84	5.93	6.25	8.31	6.39	2.88	4.75
GCTAGTTGGACAGTAAAAGGTCACACACCGGTCG	2.82	4.25	4.25	4.22	0.188	4.4	2.61	3.78	1.89	3.36	0.431	2.16	-0.417	-0.407	3.24	4.68	1.09	5.53	1.25	3.95
TCTAGTTAGTCAAAGGTCACACACTCGAAATGCG	5.6	5.78	4.78	5.34	1.76	5.98	8	7.8	6.86	8.1	2.7	4.43	1.17	3.06	5.38	5.63	2.01	6.72	3.05	4.74
CAAACTAGGTCACAGAGGTCACAGTCCGTGCGTA	6.73	6.02	6.09	5.37	1.35	6.43	10.1	8.04	6.43	8.12	8.75	9.01	2.8	2.69	5.83	6.57	9.23	7.15	2.78	5.35
CCGAGTAGGTTATTGGGCATTCAGGCAACGGTGA	0.0641	0.327	0.00288	-0.0396	-0.644	0.768	1.19	2.31	0.262	1.6	3.85	2.72	-1.32	-0.589	0.636	-0.415	-0.545	-0.107	-0.0218	0.472
CCGACTGGGGCAGTAAGGTTACCATACCATCCGG	0.252	-0.0103	-0.54	-0.134	-0.789	1.16	1.03	1.17	-0.0768	0.343	2.7	2.69	-1.07	-1.44	0.0978	0.28	-0.0319	0.762	-0.538	1.34
TCGAGTAGGTTACCAATGGGCCATTCAGCTTTCT	0.506	1.7	-0.585	0.464	-1.18	1.09	0.383	1.13	0.927	1.04	3.13	2.59	-1.01	-0.848	-0.318	0.108	-0.851	0.175	-0.737	0.862
GCTGCTAGGTCAGGGTGGTCAGCTAACGGGTACG	1.3	1.02	-0.198	0.35	-0.645	2.03	1.63	1.95	-0.181	1.09	2.9	2.83	0.0307	-1.27	1.2	0.451	-0.345	1.03	0.165	3.61
ATAGCAAGGTGATCGTGAGGTCGTTGATACTAAC	1.34	0.986	0.104	0.673	-0.808	1.47	0.359	0.22	0.0107	-0.0753	0.118	0.727	0.619	0.253	0.565	2.62	0.543	1.98	-0.0537	1.16
ACTCGGAGCACAAAGGTCAGAGCTACGCCAGTGA	3.44	3.72	1.25	3.11	0.00562	4.38	5.58	6.38	4.55	6.24	0.735	2.74	-0.286	-0.435	2.92	3.62	0.191	4.5	0.544	4.29
CCTGCTAGGTCAATGGTCAGCTGAAGCAGCTCGC	3.06	2.17	-0.221	1.45	-0.203	3.22	4.4	5.35	2.69	4.92	4.48	4.13	0.258	-0.168	1.14	0.872	-0.578	1.71	-0.46	3.85
TAGCCTAGGTCATGCGGGCCAGTACAGTGTCGGC	4.21	2.99	0.179	1.48	-0.174	3.65	2.42	2.56	0.126	1.61	1.55	2.81	0.187	-0.334	1.24	1.55	-0.513	2.47	-0.899	3.61
AGAATCAGGTTATACGTAGATCAGGGAAGAAAGT	0.826	0.893	0.313	0.875	0.265	1.63	1.11	1.38	0.762	0.859	3.66	2.1	1.47	0.861	0.756	0.61	0.471	0.799	0.86	0.961
CCGACTGGGGCATAATGTTACCATAAGCCAGCCC	-0.414	-0.333	-0.335	-0.186	-0.735	0.127	1.15	1.01	-0.289	0.632	2.47	2.12	-0.872	-0.687	0.105	-0.537	-0.468	-0.283	-0.0507	0.133
AGAGACAGGTGAGTGAAGGTAACTCAGCTGGACG	0.542	0.207	-0.174	0.279	0.443	0.437	0.497	0.226	0.0896	0.0651	0.422	0.599	0.635	-0.659	0.101	0.0989	0.169	0.435	-0.0726	0.876
